Source: PubChem BioAssay AID1159580 (chemical genetic matrix, 2015)
“And” between values parts separate entries of the source, which are not always exact repeats. Identical values can stand only once. Among all 5,500 compounds or so, about 2,000 (36%) were called active. Another 18% or so got no clear call; they are omitted. No stated cut-off is given here; in the data, active means normalized growth mostly below about 0.91 (no sharp cut-off); inconclusive means no clear call, values can overlap the other calls; inactive means mostly above about 0.92. The list shows a part of the results. More than one record can exist for a structure, and the calls need not agree.

Assay: chemical genetic growth profiling, strain panel (AID 1159580);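 further: tested at 20 µM; growth read once vehicle control cultures reached saturation at 30 °C; 1 = growth at the plate median or of vehicle wells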
Conditions: growth OD

Measured: normalized growth

CSc1ccc2c(c1)C(N1CCN(C)CC1)Cc1ccccc1S2 (configuration not stated)
active: S. cerevisiae deletion strains, locus YBR021W, strain FUR4, stronger effect = lower value 0.364 | S. cerevisiae deletion strains, locus YCL061C, strain MRC1 (second series), stronger effect = lower value 0.532 | S. cerevisiae deletion strains, locus YDL035C, strain GPR1, stronger effect = lower value 0.755 | S. cerevisiae deletion strains, locus YDL074C, strain BRE1, stronger effect = lower value 0.584 | S. cerevisiae deletion strains, locus YDL101C, strain DUN1, stronger effect = lower value 0.537 | S. cerevisiae deletion strains, locus YDL134C, strain PPH21, stronger effect = lower value 0.631 | S. cerevisiae deletion strains, locus YDL192W, strain arf1, stronger effect = lower value 0.102 | S. cerevisiae deletion strains, locus YDR162C, strain NBP2, stronger effect = lower value 0.139 | S. cerevisiae deletion strains, locus YDR318W, strain mcm21, stronger effect = lower value 0.807 | S. cerevisiae deletion strains, locus YDR388W, stronger effect = lower value 0.659 | S. cerevisiae deletion strains, locus YDR502C, strain sam2, stronger effect = lower value 0.859 | S. cerevisiae deletion strains, locus YGL086W, strain mad1, stronger effect = lower value 0.741 | S. cerevisiae deletion strains, locus YGL248W, strain PDE1, stronger effect = lower value 0.712 | S. cerevisiae deletion strains, locus YGR078C, strain PAC10, stronger effect = lower value 0.833 | S. cerevisiae deletion strains, locus YGR135W, strain pre9, stronger effect = lower value 0.753 | S. cerevisiae deletion strains, locus YGR229C, strain SMI1, stronger effect = lower value 0.142 | S. cerevisiae deletion strains, locus YGR252W, strain gcn5, stronger effect = lower value 0.254 | S. cerevisiae deletion strains, locus YHR030C, strain SLT2, stronger effect = lower value 0.655 | S. cerevisiae deletion strains, locus YHR079C, strain IRE1 (second series), stronger effect = lower value 0.911 | S. cerevisiae deletion strains, locus YIL066C, strain RNR3, stronger effect = lower value 0.759 | S. cerevisiae deletion strains, locus YIL073C, strain SPO22, stronger effect = lower value 0.437 | S. cerevisiae deletion strains, locus YJL095W, strain BCK1, stronger effect = lower value 0.537 | S. cerevisiae deletion strains, locus YJL187C, strain SWE1 (second series), stronger effect = lower value 0.658 | S. cerevisiae deletion strains, locus YJR075W, strain HOC1, stronger effect = lower value 0.834 | S. cerevisiae deletion strains, locus YKL190W, strain CNB1, stronger effect = lower value 0.657 | S. cerevisiae deletion strains, locus YKR001C, strain vps1, stronger effect = lower value 0.0823 | S. cerevisiae deletion strains, locus YLR039C, strain RIC1, stronger effect = lower value 1.54 [resistant] | S. cerevisiae deletion strains, locus YLR058C, strain SHM2, stronger effect = lower value 0.77 | S. cerevisiae deletion strains, locus YLR262C, strain YPT6, stronger effect = lower value 1.56 [resistant] | S. cerevisiae deletion strains, locus YLR342W, strain FKS1 (second series), stronger effect = lower value 0.2 | S. cerevisiae deletion strains, locus YLR418C, strain cdc73, stronger effect = lower value 0.575 | S. cerevisiae deletion strains, locus YML032C, strain rad52, stronger effect = lower value 0.894 | S. cerevisiae deletion strains, locus YMR223W, strain ubp8, stronger effect = lower value 0.779 | S. cerevisiae deletion strains, locus YNL153C, strain GIM3, stronger effect = lower value 0.747 | S. cerevisiae deletion strains, locus YNL233W, strain BNI4, stronger effect = lower value 0.696 | S. cerevisiae deletion strains, locus YNL307C, strain MCK1, stronger effect = lower value 0.791 | S. cerevisiae deletion strains, locus YNL322C, strain KRE1, stronger effect = lower value 0.773 | S. cerevisiae deletion strains, locus YNR052C, strain pop2, stronger effect = lower value 0.705 | S. cerevisiae deletion strains, locus YOL006C, strain TOP1, stronger effect = lower value 0.413 | S. cerevisiae deletion strains, locus YOR061W, strain CKA2, stronger effect = lower value 0.122 | S. cerevisiae deletion strains, locus YOR083W, strain WHI5 (second series), stronger effect = lower value 0.745 | S. cerevisiae deletion strains, locus YOR184W, strain ser1, stronger effect = lower value 0.82 | S. cerevisiae deletion strains, locus YPL055C, strain LGE1, stronger effect = lower value 0.596 and 0.806 | S. cerevisiae deletion strains, locus YPR163C, strain tif3, stronger effect = lower value 0.0814 | S. cerevisiae deletion strains, strain wtn01, stronger effect = lower value 0.717 | S. cerevisiae strains, strain wild type, stronger effect = lower value 0.698
0.514 (active) and 0.999 (inactive): S. cerevisiae deletion strains, locus YMR307W, strain GAS1, stronger effect = lower value
inactive: S. cerevisiae deletion strains, locus YAL013W, strain DEP1, stronger effect = lower value 0.916 | S. cerevisiae deletion strains, locus YAL040C, strain CLN3, stronger effect = lower value 1 | S. cerevisiae deletion strains, locus YBR229C, strain ROT2, stronger effect = lower value 1.01 | S. cerevisiae deletion strains, locus YCL029C, strain bik1, stronger effect = lower value 0.987 | S. cerevisiae deletion strains, locus YDL185W, strain tfp1, stronger effect = lower value 1.01 | S. cerevisiae deletion strains, locus YDR101C, strain arx1, stronger effect = lower value 0.929 | S. cerevisiae deletion strains, locus YDR150W, strain NUM1, stronger effect = lower value 1 | S. cerevisiae deletion strains, locus YDR363W, strain ESC2, stronger effect = lower value 0.889 | S. cerevisiae deletion strains, locus YEL061C, strain CIN8, stronger effect = lower value 0.975 | S. cerevisiae deletion strains, locus YER002W, strain NOP16, stronger effect = lower value 1.07 | S. cerevisiae deletion strains, locus YER110C, stronger effect = lower value 0.976 | S. cerevisiae deletion strains, locus YER155C, strain BEM2, stronger effect = lower value 1.02 | S. cerevisiae deletion strains, locus YER167W, strain BCK2, stronger effect = lower value 0.937 | S. cerevisiae deletion strains, locus YGL078C, strain dbp3, stronger effect = lower value 0.991 | S. cerevisiae deletion strains, locus YHR094C, strain hxt1, stronger effect = lower value 0.993 | S. cerevisiae deletion strains, locus YHR129C, strain ARP1, stronger effect = lower value 0.99 | S. cerevisiae deletion strains, locus YHR200W, strain rpn10, stronger effect = lower value 0.959 | S. cerevisiae deletion strains, locus YIL125W, strain kgd1, stronger effect = lower value 0.977 | S. cerevisiae deletion strains, locus YIR030C, strain dcg1, stronger effect = lower value 0.958 | S. cerevisiae deletion strains, locus YJL134W, strain LCB3, stronger effect = lower value 1.01 | S. cerevisiae deletion strains, locus YJL168C, strain set2, stronger effect = lower value 0.947 | S. cerevisiae deletion strains, locus YJR043C, strain POL32, stronger effect = lower value 0.92 | S. cerevisiae deletion strains, locus YKL009W, strain mrt4, stronger effect = lower value 0.962 | S. cerevisiae deletion strains, locus YKL068W, stronger effect = lower value 0.999 | S. cerevisiae deletion strains, locus YKL085W, strain MDH1 (second series), stronger effect = lower value 0.987 | S. cerevisiae deletion strains, locus YKL085W, strain MDH1, stronger effect = lower value 0.987 | S. cerevisiae deletion strains, locus YLR102C, strain apc9, stronger effect = lower value 0.987 | S. cerevisiae deletion strains, locus YLR268W, strain sec22, stronger effect = lower value 0.901 | S. cerevisiae deletion strains, locus YLR330W, strain CHS5, stronger effect = lower value 0.994 | S. cerevisiae deletion strains, locus YML124C, strain tub3, stronger effect = lower value 0.995 | S. cerevisiae deletion strains, locus YMR078C, strain ctf18, stronger effect = lower value 0.993 | S. cerevisiae deletion strains, locus YMR263W, strain SAP30, stronger effect = lower value 0.917 | S. cerevisiae deletion strains, locus YNL067W, strain RPL9B, stronger effect = lower value 0.914 | S. cerevisiae deletion strains, locus YNL175C, strain NOP13, stronger effect = lower value 1.02 | S. cerevisiae deletion strains, locus YNL197C, strain WHI3, stronger effect = lower value 1.06 | S. cerevisiae deletion strains, locus YNL224C, strain SQS1, stronger effect = lower value 1.01 | S. cerevisiae deletion strains, locus YNL250W, strain rad50, stronger effect = lower value 1.01 | S. cerevisiae deletion strains, locus YNL271C, strain bni1, stronger effect = lower value 0.977 | S. cerevisiae deletion strains, locus YNL298W, strain CLA4, stronger effect = lower value 0.979 | S. cerevisiae deletion strains, locus YOL012C, strain htz1 0.27 | S. cerevisiae deletion strains, locus YOL147C, strain pex11, stronger effect = lower value 0.944 | S. cerevisiae deletion strains, locus YOR069W, strain VPS5, stronger effect = lower value 1 | S. cerevisiae deletion strains, locus YOR136W, strain idh2, stronger effect = lower value 0.938 | S. cerevisiae deletion strains, locus YOR144C, strain elg1, stronger effect = lower value 1.01 | S. cerevisiae deletion strains, locus YOR316C, strain cot1, stronger effect = lower value 0.986 | S. cerevisiae deletion strains, locus YPL241C, strain CIN2, stronger effect = lower value 0.996 | S. cerevisiae deletion strains, locus YPR119W, strain clb2, stronger effect = lower value 0.988 | S. cerevisiae deletion strains, locus YPR141C, strain kar3, stronger effect = lower value 0.998 | S. cerevisiae deletion strains, locus YPR167C, strain met16, stronger effect = lower value 0.986
0.771 (active) and 1.09 (inactive): S. cerevisiae deletion strains, locus YNL128W, strain TEP1, stronger effect = lower value
